# Results as given in PubChem BioAssay AID743446 (Broad Institute, 2014).
# Measured potencies and affinities stand elsewhere. A number with no mark means an inactive call. How the calls were made is not given here.
# Test: viability loss in HEK293 cells – cell-based, plate reader, cherry-picked samples, cytotoxicity control, dose response (AID 743446)
# Conditions: stronger effect = lower value; at 26 µM unless noted
row,Compound,max activity
1,O=C(O)c1ccc(-c2noc(-c3ccccc3Cl)n2)cc1,-20.2% [at 6 µM]
2,c1nc(CCO[C@H]2CCCCO2)cc2cc3c(cc12)OCO3,9.43%
3,NCC[C@H]1CC[C@H](NS(=O)(=O)Cc2ccccc2)[C@@H](CO)O1,24.3%
4,Cc1ccc(-c2cc(C(=O)N(C)Cc3cnn(C)c3C)c3cc(Br)ccc3n2)cc1,-9.48%
5,CCOC(=O)c1cn2nc(N3CCCC3)ccc2n1,-7.31% [at 6 µM]
6,Cc1cc(C)c(C)c(S(=O)(=O)N2CCN(c3ncnc4ccccc34)CC2)c1C,62% [at 1.6 µM]
7,Cc1ccccc1N=CC1=C(O)c2ccccc2C1=O,12.1% [at 0.05 µM]
8,COc1ccc2nc(-c3ccccn3)ccc2c1,-37.6%
9,COc1ccc(C(=O)CN2C(=O)c3ccccc3S2(=O)=O)cc1,-13.3% [at 0.05 µM]
10,Cn1c(=O)c2cc(NC(=O)NCc3ccccc3)ccc2n1C/C=C/c1ccccc1,34.9% [at 1.6 µM]
11,O=C(CN1C(=O)c2ccccc2S1(=O)=O)Nc1ncc(Cl)cc1Cl,-12.9% [at 1.6 µM]
12,c1ccc(COc2cccc(-c3cc4nc(NCCCn5ccnc5)ccn4n3)c2)cc1,48.7% [at 0.195 µM]
13,O=C(O)c1cccc(Nc2ccnc(Nc3cccc(C(=O)O)c3)n2)c1,-12.2% [at 0.05 µM]
14,CN(C)c1ccc(C2NC(=O)c3ccccc3N2)cc1 (stereo not drawn),20.5% [at 0.1 µM]
15,Cc1ccc2nc(NC(=O)CCCC(=O)O)sc2c1,12.5%
16,COCCOc1cc(NCc2ccccc2)c2ncn(C(C)C)c2c1,-9.83% [at 0.1 µM]
17,COCCn1c(C)cc(C(=O)CSc2nnc3ccccn23)c1C,-15% [at 6 µM]
18,CCOC(=O)c1cn2nc(N3CCCCC3)ccc2n1,-14% [at 3 µM]
19,CN1CCN(c2ccc(NC(=O)c3sc4ccccc4c3Cl)cc2)CC1,17.1% [at 0.1 µM]

row,Compound,max activity
1,O=C(CSc1nc2ccccc2[nH]1)Nc1nc(-c2cccc(Br)c2)cs1,46.2% [at 1.6 µM]
2,O=C(CN1C(=O)c2ccccc2S1(=O)=O)c1ccccc1Cl,32.4%
3,CC1CN(C(=O)c2cccc(S(=O)(=O)Nc3cc(Cl)ccc3Cl)c2)CC(C)O1 (stereo not drawn),5.34%
4,COc1ccc(-c2cc3nc(NCC4CCCCC4)n(C)c(=O)c3s2)cc1OC,41.6% [at 1.6 µM]
5,O=C(O)c1cccc(-c2nc3ccccc3[nH]2)c1,-25.9% [at 0.38 µM]
6,Cc1ccccc1C(=O)Nc1nnc(-c2ccco2)s1,-13.7% [at 12 µM]
7,C[C@H](CO)N1C[C@H](C)[C@H](CN(C)Cc2ccccc2)Oc2c(NS(=O)(=O)c3cn(C)cn3)cccc2C1=O,13% [at 1.6 µM]
8,CCc1nnc2cccc(Cl)n12,-9.24% [at 1.6 µM]
9,CC1CCCN(c2ncnc3c2cnn3-c2ccccc2)C1 (stereo not drawn),-23.6% [at 12 µM]
10,N#C[C@@H]1[C@H](c2ccc(C#CC3CCCCC3)cc2)[C@@H](CO)N1C(=O)c1cccc(F)c1,43.6% [at 0.09 µM]
11,O=C(O)c1cccc(COc2ccc(CO)cc2Cl)c1,13.3% [at 6 µM]
12,Cc1ccc(-n2nnc(-c3nccn3C)n2)cc1,-39%
13,Fc1ccc(-n2nnc(-c3cnc4ccccc4c3)n2)cc1,26.8% [at 1.6 µM]
14,CCS(=O)(=O)N1Cc2ccccc2CC1C(=O)Nc1nc2ccccc2s1 (stereo not drawn),11.4% [at 0.38 µM]
15,COc1cccc(-c2cc(C(=O)N3CCCCCC3)no2)c1,-9.64% [at 12 µM]
16,Cn1cnc(S(=O)(=O)N2C[C@@H](O)COC[C@H]3O[C@H](CC(=O)NC4CCCC4)CC[C@@H]32)c1,13.5% [at 0.38 µM]
17,CC(C)(C)NC(=O)c1cccc(NC(=O)c2ccc3c(c2)C(=O)N(C(C)(C)C)C3=O)c1,27.3% [at 0.195 µM]
18,COc1cc(SC)ccc1C(=O)Nc1ccc(Cl)cn1,19.7% [at 3 µM]
19,Cc1ccc(S(=O)(=O)N2[C@@H](CO)CO[C@H]2CC(=O)OCc2ccccc2)cc1,42.9% [at 12 µM]
